The results in this text go back to PubChem BioAssay (Tox21).

Values without a mark were called inactive. Results filed as inconclusive are left out. Activity calls are given as the source filed them. Calls follow the shape of the dose curve; as a rule, active = well fitted curve in the direction sought with a large enough effect in the repeat runs; inconclusive = weak or mixed curves; inactive = no such curve, though single readings can be large; an effect the other way counts as inactive or inconclusive.

Assay [1] can be described thus: Caspase-3/7 induction in HepG2 cells by small molecules, qHTS assay (AID 1346978). Also: nearly all actives have a fitted effect of over 15% in size. An outline of the steps:
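Caspase-3/7 induction was measured by Caspase-Glo 3/7 luminescence (30 min, room temperature) after a 17 hr compound exposure of wild-type HepG2 cells seeded at 2,000 per well and pre-incubated 5 hr.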

A short description of assay [2]: Caspase-3/7 induction in CHO-K1 cells by small molecules, qHTS cell viability counter screen (AID 1346979). Also: nearly all actives have a fitted effect of over 35% in size. An outline of the steps: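 CHO-K1 wt, 1,500 cells/well; 5hr pre-incubation 37C/5% CO2; compound pin transfer (DMSO); 16hr exposure; CellTiter-Fluor added, 1hr, fluorescence read.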
Assay [3] in a line: Caspase-3/7 induction in CHO-K1 cells by small molecules, qHTS assay (AID 1346980). Also: nearly all actives have a fitted effect of over 15% in size. In short, it runs like this:
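Luminescent Caspase-Glo 3/7 read (30min, room temperature) quantified apoptosis induction. Cells were wild-type CHO-K1, treated with compound for 17hr at 37 C and 5% CO2.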

Assay [4] can be described thus: Caspase-3/7 induction in HepG2 cells by small molecules, qHTS cell viability counter screen (AID 1346981). Also: series mostly up to about 92 µM; nearly all actives have a fitted effect of over 30% in size. An outline of the steps:
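Wild-type HepG2 cells (2,000/well) were allowed to settle for 5 hr at 37 C, 5% CO2, then dosed with compounds in DMSO by pin transfer. After 16 hr at 37 C, CellTiter-Fluor was added and fluorescence read 1 hr later.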

The target in assay [5] is Nuclear receptor subfamily 1 group I member 2 (Homo sapiens) (UniProt O75469). The experiment in a line: Human pregnane X receptor (PXR) small molecule agonists, qHTS assay (AID 1346982). Also: nearly all actives have a fitted effect of over 35% in size. Also: potency is read from the fitted curve at half-maximal effect. In short, it runs like this:
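PXR-Luc HepG2 cells (CYP3A4 promoter-driven luciferase) were seeded in medium with 5% charcoal-stripped FBS, left 5 hr at 37 C, then exposed to compounds in DMSO for 24 hr. Luminescence was read after ONE-Glo addition.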

Assay [6] concerns the target Cytochrome P450 2D6 (Homo sapiens) (UniProt P10635). The experiment in a line: Cytochrome P450 Family 2 Subfamily D Member 6 (CYP2D6) small molecule antagonists: luciferase reporter qHTS assay (AID 1671196). Also: nearly all actives have a fitted effect of over 50% in size. Also: potency is read from the fitted curve at half-maximal effect. As to activity change, negative = inhibition: series mostly up to about 120 µM. In short, it runs like this:
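CYP2D6 enzyme–substrate mix was held with compound for 10 min at room temperature, then NADPH regeneration solution was added and the reaction ran 1 h at room temperature. Luciferin product was detected by luminescence after 20 min with detection reagent.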

Assay [7] addresses Cytochrome P450 2C19 (Homo sapiens) (UniProt P33261). The experiment in a line: Cytochrome P450 Family 2 Subfamily C Member 19 (CYP2C19) small molecule antagonists: luciferase reporter qHTS assay (AID 1671197). Also: nearly all actives have a fitted effect of over 65% in size. Also: potency is read from the fitted curve at half-maximal effect. As to activity change, negative = inhibition: series mostly up to about 120 µM. An outline of the steps: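 Inhibition of CYP2C19 was scored from loss of luminescence in a P450-Glo proluciferin substrate assay, NADPH-started and run 1 h at 37C, with ketoconazole as positive control.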

In assay [8] the target is Cytochrome P450 1A2 (Homo sapiens) (UniProt P05177). The experiment in a line: Cytochrome P450 Family 1 Subfamily A Member 2 (CYP1A2) small molecule antagonists: luciferase reporter qHTS assay (AID 1671199). Also: nearly all actives have a fitted effect of over 50% in size. Also: potency is read from the fitted curve at half-maximal effect. As to activity change, negative = inhibition: series mostly up to about 120 µM. An outline of the steps: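 Human CYP1A2 activity measured with a P450-Glo proluciferin substrate; compounds in DMSO preincubated 10 min at room temperature with enzyme-substrate mix, then NADPH regeneration system added for 1 h. Luciferin detection reagent, 20 min, luminescence read.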
Chain of Cytochrome P450 1A2 (Homo sapiens) (P05177 whole entry, looked up): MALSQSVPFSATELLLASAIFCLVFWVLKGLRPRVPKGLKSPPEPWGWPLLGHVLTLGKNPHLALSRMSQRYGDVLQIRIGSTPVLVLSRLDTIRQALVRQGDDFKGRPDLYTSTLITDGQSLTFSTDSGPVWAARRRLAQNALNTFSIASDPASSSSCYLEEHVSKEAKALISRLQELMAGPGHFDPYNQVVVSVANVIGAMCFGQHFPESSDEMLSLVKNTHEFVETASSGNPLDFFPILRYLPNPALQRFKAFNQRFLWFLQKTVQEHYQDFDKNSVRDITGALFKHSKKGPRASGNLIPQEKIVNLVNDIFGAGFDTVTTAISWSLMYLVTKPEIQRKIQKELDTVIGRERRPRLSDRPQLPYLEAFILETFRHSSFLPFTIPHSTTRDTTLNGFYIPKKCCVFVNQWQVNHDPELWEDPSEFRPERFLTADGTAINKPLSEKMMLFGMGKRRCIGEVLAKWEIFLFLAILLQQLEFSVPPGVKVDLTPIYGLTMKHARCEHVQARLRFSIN

For assay [9], the target named is Voltage-gated inwardly rectifying potassium channel KCNH2 (Homo sapiens) (UniProt Q12809). The experiment in a line: Human Ether-a-go-go-Related Gene (hERG) channel small molecule antagonists: fluorescence cell-based qHTS assay (AID 1671200).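 Also: hERG-expressing U2OS cells given a thallium stimulus after FluxOR II dye loading; series mostly up to about 77 µM; nearly all actives have a fitted effect of over 50% in size.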 In short, it runs like this: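 Read-out: thallium influx as a surrogate for potassium, tracked as fluorescence (480 nm ex/540 nm em) every second for 2 min after Stimulus Buffer addition in dye-loaded hERG-U2OS cells.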
Chain of Voltage-gated inwardly rectifying potassium channel KCNH2 (Homo sapiens) (Q12809 whole entry, looked up): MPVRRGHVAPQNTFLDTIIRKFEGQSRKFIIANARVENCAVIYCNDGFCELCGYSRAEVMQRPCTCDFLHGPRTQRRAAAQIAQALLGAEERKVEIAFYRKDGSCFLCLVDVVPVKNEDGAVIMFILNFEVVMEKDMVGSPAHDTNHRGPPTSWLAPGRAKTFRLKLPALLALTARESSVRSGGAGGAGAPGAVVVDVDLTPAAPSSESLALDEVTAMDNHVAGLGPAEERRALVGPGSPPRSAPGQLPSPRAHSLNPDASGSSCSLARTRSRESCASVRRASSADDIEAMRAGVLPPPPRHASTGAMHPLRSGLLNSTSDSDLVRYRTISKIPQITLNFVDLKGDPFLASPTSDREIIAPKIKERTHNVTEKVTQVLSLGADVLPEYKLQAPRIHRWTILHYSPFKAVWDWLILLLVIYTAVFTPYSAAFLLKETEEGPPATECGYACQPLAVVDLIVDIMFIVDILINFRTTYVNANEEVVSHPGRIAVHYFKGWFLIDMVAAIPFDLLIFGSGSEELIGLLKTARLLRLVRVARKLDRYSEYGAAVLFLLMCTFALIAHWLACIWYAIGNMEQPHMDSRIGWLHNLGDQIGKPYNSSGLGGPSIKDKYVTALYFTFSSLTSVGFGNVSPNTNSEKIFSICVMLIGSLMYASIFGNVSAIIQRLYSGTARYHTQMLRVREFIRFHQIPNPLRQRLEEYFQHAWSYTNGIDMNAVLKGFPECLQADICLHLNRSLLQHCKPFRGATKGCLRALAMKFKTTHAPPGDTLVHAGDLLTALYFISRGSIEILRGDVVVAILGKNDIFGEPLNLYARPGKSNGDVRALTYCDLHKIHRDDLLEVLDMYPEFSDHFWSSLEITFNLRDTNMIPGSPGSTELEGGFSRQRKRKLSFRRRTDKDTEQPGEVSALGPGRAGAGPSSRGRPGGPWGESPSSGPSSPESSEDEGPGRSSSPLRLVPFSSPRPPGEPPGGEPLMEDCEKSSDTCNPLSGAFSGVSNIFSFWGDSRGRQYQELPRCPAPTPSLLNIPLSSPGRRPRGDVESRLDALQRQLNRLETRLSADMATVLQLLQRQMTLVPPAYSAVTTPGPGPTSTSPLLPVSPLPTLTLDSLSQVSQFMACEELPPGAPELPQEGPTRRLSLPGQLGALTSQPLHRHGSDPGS

The target of assay [10] is Cytochrome P450 3A4 (Homo sapiens) (UniProt P08684). The experiment in a line: Cytochrome P450 Family 3 Subfamily A Member 4 (CYP3A4) small molecule antagonists: luciferase reporter qHTS assay (AID 1671201). Also: nearly all actives have a fitted effect of over 50% in size. Also: potency is read from the fitted curve at half-maximal effect. As to activity change, negative = inhibition: series mostly up to about 120 µM. In short, it runs like this:
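Luminescent readout (RLU) proportional to CYP3A4 activity, from luciferin generated off a proluciferin substrate. Enzyme–substrate mix plus compound 10 min at room temp, NADPH regeneration 1 h, detection reagent 20 min.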

Assay [11] has as its target Cytochrome P450 2C9 (Homo sapiens) (UniProt P11712). The experiment in a line: Cytochrome P450 Family 2 Subfamily C Member 9 (CYP2C9) small molecule antagonists: luciferase reporter qHTS assay (AID 1671198). Also: nearly all actives have a fitted effect of over 50% in size. Also: potency is read from the fitted curve at half-maximal effect. As to activity change, negative = inhibition: series mostly up to about 120 µM. In short, it runs like this:
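Enzyme-substrate mix preincubated with compound 10 min at room temperature; reaction started with NADPH regeneration solution, 1 h 37C. Luminescent luciferin product read after 20 min detection reagent.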
% is scaled to controls: 0 for no effect and ±100 for the full control effect.

Chain of Nuclear receptor subfamily 1 group I member 2 (Homo sapiens) (O75469 whole entry, looked up): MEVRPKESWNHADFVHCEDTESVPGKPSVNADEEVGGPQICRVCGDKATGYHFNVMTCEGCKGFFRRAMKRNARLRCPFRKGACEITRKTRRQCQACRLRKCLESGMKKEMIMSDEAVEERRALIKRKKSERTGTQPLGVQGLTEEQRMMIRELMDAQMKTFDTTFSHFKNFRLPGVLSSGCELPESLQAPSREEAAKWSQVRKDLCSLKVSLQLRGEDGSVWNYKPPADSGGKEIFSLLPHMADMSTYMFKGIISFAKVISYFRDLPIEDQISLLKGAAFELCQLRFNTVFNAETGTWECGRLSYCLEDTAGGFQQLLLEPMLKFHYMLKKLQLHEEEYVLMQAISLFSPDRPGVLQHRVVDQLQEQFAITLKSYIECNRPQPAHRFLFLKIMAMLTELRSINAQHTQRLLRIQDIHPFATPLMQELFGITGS
Chain of Cytochrome P450 2D6 (Homo sapiens) (P10635 whole entry, looked up): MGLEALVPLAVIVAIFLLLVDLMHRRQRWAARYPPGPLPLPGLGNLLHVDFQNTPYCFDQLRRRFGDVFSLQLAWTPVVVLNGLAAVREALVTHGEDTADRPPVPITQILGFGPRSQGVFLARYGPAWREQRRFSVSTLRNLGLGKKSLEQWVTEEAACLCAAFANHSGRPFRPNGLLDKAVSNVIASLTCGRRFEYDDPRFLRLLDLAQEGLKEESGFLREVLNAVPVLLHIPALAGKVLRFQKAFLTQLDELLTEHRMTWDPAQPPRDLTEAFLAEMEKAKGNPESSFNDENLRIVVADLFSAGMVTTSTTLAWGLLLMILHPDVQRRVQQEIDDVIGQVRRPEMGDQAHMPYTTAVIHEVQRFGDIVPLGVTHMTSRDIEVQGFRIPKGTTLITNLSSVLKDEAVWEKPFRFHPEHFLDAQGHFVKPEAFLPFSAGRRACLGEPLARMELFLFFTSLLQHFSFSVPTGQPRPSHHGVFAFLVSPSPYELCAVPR
Chain of Cytochrome P450 2C9 (Homo sapiens) (P11712 whole entry, looked up): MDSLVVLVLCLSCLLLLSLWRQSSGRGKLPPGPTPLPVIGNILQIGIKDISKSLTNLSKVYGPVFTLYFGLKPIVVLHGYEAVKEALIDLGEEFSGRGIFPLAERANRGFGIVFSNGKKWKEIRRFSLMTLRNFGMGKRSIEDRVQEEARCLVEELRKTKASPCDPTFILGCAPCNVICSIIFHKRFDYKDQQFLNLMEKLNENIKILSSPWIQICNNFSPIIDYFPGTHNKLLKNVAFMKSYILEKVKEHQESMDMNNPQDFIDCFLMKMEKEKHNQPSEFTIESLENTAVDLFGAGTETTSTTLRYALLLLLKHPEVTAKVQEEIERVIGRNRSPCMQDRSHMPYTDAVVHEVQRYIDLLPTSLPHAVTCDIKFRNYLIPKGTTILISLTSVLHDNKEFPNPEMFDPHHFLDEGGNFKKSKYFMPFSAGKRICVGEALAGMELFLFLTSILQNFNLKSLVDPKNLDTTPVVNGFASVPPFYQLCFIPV
Chain of Cytochrome P450 3A4 (Homo sapiens) (P08684 whole entry, looked up): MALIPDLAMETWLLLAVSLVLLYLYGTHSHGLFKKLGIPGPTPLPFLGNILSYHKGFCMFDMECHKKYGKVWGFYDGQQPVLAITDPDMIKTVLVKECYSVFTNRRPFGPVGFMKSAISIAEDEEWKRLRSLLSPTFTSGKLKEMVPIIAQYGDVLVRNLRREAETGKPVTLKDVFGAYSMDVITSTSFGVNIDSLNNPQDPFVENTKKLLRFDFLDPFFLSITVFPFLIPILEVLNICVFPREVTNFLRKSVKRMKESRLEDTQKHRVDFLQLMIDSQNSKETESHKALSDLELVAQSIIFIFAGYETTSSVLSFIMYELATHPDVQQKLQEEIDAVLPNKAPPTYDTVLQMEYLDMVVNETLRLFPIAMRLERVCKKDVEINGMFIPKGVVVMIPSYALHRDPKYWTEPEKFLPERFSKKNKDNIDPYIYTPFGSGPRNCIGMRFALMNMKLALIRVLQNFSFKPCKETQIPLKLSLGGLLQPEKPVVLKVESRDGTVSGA
Chain of Cytochrome P450 2C19 (Homo sapiens) (P33261 whole entry, looked up): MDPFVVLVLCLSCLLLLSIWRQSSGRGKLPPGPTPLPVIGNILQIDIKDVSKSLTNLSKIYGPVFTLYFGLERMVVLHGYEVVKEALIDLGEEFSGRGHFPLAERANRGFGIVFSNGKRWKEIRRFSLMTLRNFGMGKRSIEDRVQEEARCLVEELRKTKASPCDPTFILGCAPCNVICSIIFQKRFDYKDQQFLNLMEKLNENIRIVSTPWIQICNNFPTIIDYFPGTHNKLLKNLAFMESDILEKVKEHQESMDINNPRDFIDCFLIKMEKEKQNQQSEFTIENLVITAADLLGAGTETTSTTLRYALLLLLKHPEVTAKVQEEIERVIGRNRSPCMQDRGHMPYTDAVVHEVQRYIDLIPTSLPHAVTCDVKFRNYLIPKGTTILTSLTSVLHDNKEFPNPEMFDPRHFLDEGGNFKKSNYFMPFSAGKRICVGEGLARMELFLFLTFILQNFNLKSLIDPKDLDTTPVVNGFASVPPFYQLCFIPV

Regarding `C=CCCCCCCCCO`, the Potency result in assay [1], in assay [2], in assay [4], in assay [5], in assay [6] and in assay [7] was “inactive” in each case. For the same compound, the Potency entry in assay [9] and in [10] was “inactive” in each case. Besides, the compound was called inactive in assay [3]. Further, the Potency in assay [8] was 39.9 µM (active).
As to `CCCOCCC`, the Potency entry in [1], in [2], in assay [4], in assay [5], in assay [6] and in assay [7] was “inactive” each time. The Potency result in [8], in assay [9] and in assay [10] was “inactive” throughout. Also, in assay [3], the call was inactive.
As for `COC(=O)c1ccc2cc(C(=O)OC)ccc2c1`, the caspase activation in [1] was -5.84% [at 19 µM]. Moreover, the activity change, negative = cytotoxicity in assay [2] is 6.59% [at 19 µM]; in assay [4], -0.603% [at 19 µM]. The caspase-3/7 activation in assay [3] was -2.42% [at 19 µM]. Further, the activation in [5] was 19.9% [at 19 µM]. The figures for the activity change, negative = inhibition in assay [6], in [9] and in [10] were -8.11% [at 23.6 µM], 9.84% [at 15.8 µM] and 16.2% [at 23.6 µM], respectively. Also, the Potency entry in assay [11] was “inactive”. Also, in assay [8], the Potency is 2.58 µM (active).
Regarding `COC(=O)C(C)O` (configuration not stated), the Potency entry in assay [1], in assay [2], in assay [4], in [5], in assay [6] and in assay [7] was “inactive” each time. Also, the Potency result in assay [11], in assay [9] and in assay [10] was “inactive” each time. Besides, the compound was called inactive in assay [3].
On to `CCOc1ccc2nc(N)sc2c1`, for which the Potency result in [1], in assay [2] and in assay [4] was “inactive” each time. The compound was called inactive in assay [3]. Also, the Potency is 17.1 µM (active) in assay [5], 22.3 µM (active) in assay [7], 31.5 µM (active) in [11] and 17.7 µM (active) in assay [8].
Take `OCc1c2ccccc2cc2ccccc12`: the Potency result in assay [1], in assay [2], in assay [4] and in [9] was “inactive” throughout. In assay [3], the compound was called inactive. The Potency in assay [5] was 48.7 µM (active); in assay [7] it was 35.7 µM (active); in [11], 22.5 µM (active); in assay [8] it was 0.897 µM (active); in assay [10], 25.3 µM (active).
With `CCCCCCCCc1ccc(S(=O)(=O)O)cc1`, the Potency entry in assay [1], in assay [2], in assay [4], in assay [5], in assay [6] and in assay [7] was “inactive” throughout. The Potency result in assay [8], in assay [9] and in assay [10] was “inactive” throughout. For the same compound, in assay [3], the call was inactive.
For `CCCC(CCC)(C(=O)OCC)C(=O)OCC`, the Potency result in assay [1], in assay [2], in [4], in [5], in assay [6] and in assay [7] was “inactive” each time. For the same compound, the Potency result in [9] and in assay [10] was “inactive” throughout. The compound was classed as inactive in [3].
`COc1nc(C)nc(NC(=O)NS(=O)(=O)c2ccccc2OCCCl)n1`: the Potency entry in [1], in assay [2], in assay [4], in assay [5], in assay [7] and in [11] was “inactive” each time. Besides, the Potency entry in assay [9] is “inactive”. Moreover, in assay [3], the result was inactive. For the same compound, in assay [8], the Potency is 35.4 µM (active).
Turning to `Cc1ccc(C)c(N)c1`, the Potency entry in assay [1], in assay [2], in [4], in assay [5] and in assay [9] was “inactive” in each case. In addition, in assay [3], the compound was called inactive. Further, the Potency was 20 µM (active) in assay [6], 7.11 µM (active) in assay [7], 35.6 µM (active) in assay [8] and 3.56 µM (active) in assay [10].
In the case of `CN(C)Cc1ccccc1`, the Potency result in assay [1], in [2], in assay [4], in assay [5], in assay [7] and in [11] was “inactive” each time. Further, the Potency result in [9] and in [10] was “inactive” each time. The call in assay [3] was inactive. Also, the Potency in assay [6] is 18 µM (active).
As to `CC1=C(O)C(=O)OC1C` (configuration not stated), the Potency result in [1], in [2], in assay [4], in assay [5], in [6] and in assay [7] was “inactive” in each case. Besides, the Potency result in assay [11], in assay [8], in assay [9] and in assay [10] was “inactive” each time. In assay [3], the call was inactive.
